Assay outcomes from PubChem.
Many of the other results were omitted from the sample, so hits are more common in it than they were.
USP2a inhib – inhibitors of human ubiquitin-specific protease USP2a. O75604. Potency, µM (top dose mostly 38.3 µM), for the others: at the top dose activity change, negative = inhibition, actives largely listed as inhibitors. USP2a enzymatic assay, qHTS inhibition. 60,000 tested, 0.1% active; also: potency is read from the fitted curve at half-maximal effect; nearly all actives have a fitted effect of over 60% in size
Target sequence (O75604 whole entry, looked up): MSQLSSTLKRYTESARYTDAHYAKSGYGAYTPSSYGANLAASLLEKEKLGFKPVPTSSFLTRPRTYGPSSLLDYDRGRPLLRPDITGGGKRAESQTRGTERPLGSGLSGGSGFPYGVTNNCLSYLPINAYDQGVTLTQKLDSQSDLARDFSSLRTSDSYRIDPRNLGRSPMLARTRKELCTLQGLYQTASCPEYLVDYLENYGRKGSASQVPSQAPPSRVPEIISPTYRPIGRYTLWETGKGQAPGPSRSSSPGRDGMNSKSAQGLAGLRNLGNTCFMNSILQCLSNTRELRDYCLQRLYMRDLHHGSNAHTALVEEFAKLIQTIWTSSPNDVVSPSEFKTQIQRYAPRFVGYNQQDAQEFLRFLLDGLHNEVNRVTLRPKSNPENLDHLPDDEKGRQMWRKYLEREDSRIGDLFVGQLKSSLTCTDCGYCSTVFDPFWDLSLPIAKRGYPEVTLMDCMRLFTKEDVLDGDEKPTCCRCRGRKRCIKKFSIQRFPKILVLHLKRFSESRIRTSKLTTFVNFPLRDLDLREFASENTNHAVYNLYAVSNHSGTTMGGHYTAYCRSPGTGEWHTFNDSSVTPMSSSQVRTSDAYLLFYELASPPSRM
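USP2 core (20 nM final) was preincubated with compound for 30 min at RT in 20 mM Tris-HCl pH 8.0, 2 mM CaCl2, 2 mM beta-mercaptoethanol; Ub-PLA2 (20 nM) plus NBD C6-HPC (20 uM) then added, fluorescence read after 2.5 h.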
Epigenetic mod – epigenetic modulators derepressing GFP locus in mouse cells | mouse C127i GFP locus derepression, cytometry, 30 h | Potency, µM (highest dose often 46.1 µM), for inactives: at the top dose GFP derepression (activation) | 68,000 tested, 0.09% active | AID 597; also: % of control where 0% means no effect
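Murine C127i mammary cells carrying a silenced, stably integrated CMV-driven GFP reporter were treated with compound for 30 hours at 37 C. After PBS washes, GFP-positive cells were counted by laser-scanning microplate cytometry.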
GBA activity – modulators of human glucocerebrosidase; purified enzyme, resorufin glucoside fluorescence (screen aimed at inhibitors), 20 min; Potency, µM; 48,000 tested, 1.1% active; AID 360; in the data active = potency below about 15 µM; inconclusive = mostly about 16 µM to 33 µM;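 also: potency is read from the fitted curve at half-maximal effect; the screen sought inhibitors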
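Compounds titrated against 0.2 nM normal enzyme, 30 uM resorufin beta-D-glucopyranoside substrate, citrate/phosphate buffer with taurocholate and tween-20, pH 5.9. Reaction ran 20 min at room temperature; fluorescence (Ex 548/Em 600) gave AC50.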
UbGFP stabilizer – inhibits proteasome, raising ubiquitin-GFP reporter fluorescence | Ubiquitin-GFP reporter cells, proteasome inhibition, GFP fluorescence; response scale: untreated = 0%, 10 µM MG-132 = 100% | Potency, µM (top dose mostly 45.9 µM), without a hit: at the highest dose activation (GFP accumulation), actives largely listed as activators | 67,000 tested, under 10 active | AID 526; active = well fitted activation curve with a large enough effect, not every such curve was filed as active; inconclusive = small, poorly fitted or top-dose-only effect, or another doubt; inactive = no such curve, though single readings can be large or run the other way; also: potency is read from the fitted curve at half-maximal effect
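Proteasome blockade was scored as a rise in GFP-expressing U2OS cells carrying a ubiquitin(G76V)-GFP construct, imaged after 4 hr compound treatment at 37 °C across a 46 uM–2.9 nM series.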
HBB splice mod – modulators of hemoglobin beta chain splicing; Potency, µM (highest dose often 46.1 µM), inactives show top-dose activation, hits mostly activators; 65,000 tested, 0.06% active; HBB splicing reporter cell assay, activation; EGFP reporter with mutant IVS2-654 intron; response scale: normalised to 500 nM splice-correcting PNA; also: potency is read from the fitted curve at half-maximal effect; 0% is about no effect
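Compounds were applied for 2 days to HeLa EGFP-654 cells, 500/well in Optimem with 2% FCS. The reporter's EGFP is disrupted by mis-splicing of beta-globin intron IVS2-654. Readout: summed well GFP fluorescence from 488 nm laser scanning; reference was 500 nM antisense […] 654 PNA.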
Starred values were filed as active, the others as inactive; i = inactive; ? = inconclusive; nt = no result given; [ ] = remark or other dose. Unless noted, calls follow the shape of the dose curve; as a rule, active = well fitted curve in the direction sought with a large enough effect; inconclusive = small, poorly fitted or top-dose-only effect, or another doubt; inactive = no such curve, though single readings can be large; an effect the other way counts as inactive or inconclusive.

SMILES	USP2a inhib	Epigenetic mod	GBA activity	UbGFP stabilizer	HBB splice mod
CCC(=O)Nc1ccc(C(=O)Cn2nc(C(=O)O)c3ccccc3c2=O)cc1	5%	-2%	4.6*	6%	0%[57.5 µM]
CC1CN(S(=O)(=O)c2ccccc2)CC(C)O1 (configuration not stated)	-1%	-2%	>77	0%	0%
Cc1csc(NC(=O)c2sc3nc(-c4cccs4)ccc3c2N)n1	41%	18%	>77	0%	16µM*
CN1CCN(c2ncc3nc(-c4ccccc4)c(=O)n(Cc4ccc(F)cc4)c3n2)CC1	114%	0%[9.22 µM]	nt	1%	0%
CCCCOc1ccc(OCCCC)c2c1NC1(N2)C(=O)N(C(C)=O)c2ccccc21	2%	?	6.1*	-5%	0%
NCC1O[C@@H](O[C@@H]2C(O)[C@H](O[C@H]3OC(CO)C(O)C(N)C3O)[C@@H](N)C[C@H]2N)C(N)C(O)C1O (some centres not stated)	-12%	nt	nt	nt	nt
CC(=O)c1ccc(C2C=CC(Oc3ccc(-c4ccccc4)cc3)C(CO)O2)cc1 (configuration not stated)	nt	nt	nt	nt	-1%[9.22 µM]
CCOC(=O)c1c(C)[nH]c(C(=O)COC(=O)C2CC2C)c1C (configuration not stated)	1%	-1%	7.8*	3%	-2%
C[C@@H](CCc1ccc(O)cc1)NCCc1ccc(O)c(O)c1	-6%[17.1 µM]	-1%	nt	3%	1%[20.6 µM]
COc1nc(-c2ccccc2)ccc1-c1noc(-c2ccccc2F)n1	-5%	2%	3.8*	-1%	-2%[57.5 µM]
NC(=O)c1ccc([N+](=O)[O-])cc1	nt	nt	nt	nt	-1%
O=S(=O)(NC1CCCC1)c1ccc(S(=O)(=O)N2CCCN(Cc3ccccc3)C2)cc1	3%	1%	15*	0%	nt
Cc1ccc(C)c(N(C(=O)Cn2nnc(-c3cccs3)n2)C(C(=O)NC2CC2)c2ccc(C)o2)c1 (configuration not stated)	12%	-1%	12*	0%	nt
CCCc1[nH]n(-c2nc3ccccc3s2)c(=O)c1C=NCCN1CCOCC1	nt	0%[20.6 µM]	nt	nt	nt
CCOC(=O)N(C)c1ccc(C(O)(C(F)(F)F)C(F)(F)F)cc1	5%	0%	?	4%	nt
CCNc1nc(NCC)nc(-n2nc(C)cc2C)n1	nt	?	nt	9%	0%
O=C(Nc1nc(-c2ccc(S(=O)(=O)N3CCCCCC3)cc2)cs1)c1cccs1	47%	-1%	14*	-3%	-1%
CC(CC(=O)O)(CC(=O)O)C(=O)O	nt	-1%[9.22 µM]	nt	-5%[9.17 µM]	2%[9.22 µM]
c1cnc(N2CCN(c3ncnc4c3oc3ccccc34)CC2)nc1	10%	2%	5.7*	-2%	-1%[57.5 µM]
Cc1ccc(-n2nc(C)c(C3C(C#N)=C(N)OC4=C3C(=O)CC(C)(C)C4)c2Cl)cc1 (configuration not stated)	-7%	-2%	4.8*	1%	nt
C=C1C2=CC(=O)OC(c3ccoc3)[C@]2(C)CCC1[C@]1(C)C=CC(=O)C(C)(C)C1CC(=O)OC (some centres not stated)	45%	nt	nt	nt	nt
C=CCn1c(C)cc(C(=O)CSc2nnc(Cc3ccccc3)o2)c1C	-1%	-2%	nt	-3%	2%[1.84 µM]
Cn1c(=O)c2[nH]c([C@@H]3CC(=O)C[C@H](c4nc5c([nH]4)c(=O)n(C)c(=O)n5C)N3)nc2n(C)c1=O	nt	-2%[9.22 µM]	nt	2%[9.17 µM]	1%[9.22 µM]
CO[C@H]1COC(=O)[C@@H](CCSC)NC(=O)C/C=C\[C@@H](C)[C@H](OC)COC(=O)[C@@H](OCc2ccccc2)/C=C\[C@@H]1C	nt	nt	nt	nt	0%[9.22 µM]
